Screening results from PubChem.
Sampled rows, rich in hits. Any-hit rate of the full collection: about 3.5%.
FBW7 activator – activators of human E3 ligase FBW7 | actives 0.13% (n = 650,000) | normalized activity (activation), % at 26.1 µM | AlphaScreen FBW7–phospho-cyclin E peptide binding, activator screen; in the data active = normalized activity above about 1.9%;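 note: purified mutant Fbw7 with reduced substrate affinity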
TEAD-YAP inh – TEAD-YAP interaction inhibition; HEK-TIYL cells, TEAD-Gal4/YAP UAS-luciferase luminescence; inhibition, % at 9.12 µM; actives 1.4% (n = 640,000); AID 1259422; in the data active = inhibition above about 32%;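 note: 0% = median of test compound wells and 100% = reference inhibitor wells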
GPR151 ag – activators of human GPR151; Q8TDV0; PathHunter beta-arrestin GPR151 cells, luminescence; activation, % at 11.2 µM; actives 1% (n = 650,000); in the data active = activation above about 4.9%;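 note: 0% = median of compound wells and 100% = cells with positive control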
MITF primary – inhibitors of human MITF; O75030; AlphaScreen MITF homodimerization, bead proximity signal; inhibition, % at 2.6 µM; actives 0.91% (n = 650,000); in the data active = inhibition above about 50%;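 note: 0% = vehicle wells with protein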
GPR151 confirm – confirmation of human GPR151 activators; shares compounds with GPR151 ag; GPR151 PathHunter beta-arrestin cells, luminescence, 90 min; % of EA-reagent control over plate median; activation, % at 11.2 µM; 6,700 tested, under 10 active; AID 1508609;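 active = mean percent activation across replicates above the confirmation screen cutoff of 4.91%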
GPR119 ag – counter-screen for GPR151 activators: effect on human GPR119 | shares compounds with GPR151 ag | GPR119 PathHunter beta-arrestin cells, luminescence, 90 min; 0 = compound-well median, 100 = enzyme-acceptor control | activation, % at 11.2 µM | actives 0.3% (n = 6,700) | AID 1508611;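 active = mean percent activation in the counterscreen above 29.09%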;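 note: counterscreen on off-target GPR119 to flag nonselective hits from the GPR151 activator screen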
Target sequence (Q8TDV5 whole entry, looked up): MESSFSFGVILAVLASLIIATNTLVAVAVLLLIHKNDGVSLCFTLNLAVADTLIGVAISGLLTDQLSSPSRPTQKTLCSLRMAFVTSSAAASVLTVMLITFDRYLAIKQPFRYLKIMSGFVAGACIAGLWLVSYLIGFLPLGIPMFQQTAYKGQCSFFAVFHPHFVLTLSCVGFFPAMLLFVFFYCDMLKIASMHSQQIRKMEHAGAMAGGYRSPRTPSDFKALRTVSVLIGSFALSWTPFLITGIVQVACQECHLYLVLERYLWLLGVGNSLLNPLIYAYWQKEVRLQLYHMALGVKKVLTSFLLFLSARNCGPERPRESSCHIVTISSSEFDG
* marks the source's active call; other numbers are inactive results; . = no result shown; ! = not active in a repeat.

SMILES	FBW7 activator	TEAD-YAP inh	GPR151 ag	MITF primary	GPR151 confirm	GPR119 ag
Cc1ccccc1N1C(=O)NC(=O)/C(=C\c2ccc(O)c(O)c2)C1=O	0	-5	0	45	.	.
COc1ccc(OC)c(N2CC(O)(c3ccc(OC)c(OC)c3)[N+]3=C2SCCC3)c1 (stereo not given)	0	0	5.4*	-6	0	-11
CCOC(=O)c1cccc(NC(=O)COc2ccc(C(C)C)c(C)c2)c1	1	-11	5.0*	10	0	4
CC(C)(C)c1ccc(C(=O)Nc2ccc(S(=O)(=O)Nc3nccs3)cc2)cc1	0	-6	1	-5	.	.
Cc1c(C(=O)O)[nH]c2c1C(=O)CC(c1ccc(Cl)cc1)C2 (stereo not given)	0	-2	-1	-7	.	.
Cc1ccccc1N1C(=O)NC(=O)/C(=C\c2cc3ccccc3n2C)C1=O	0	-5	0	6	.	.
COCCN1C(=O)/C(=C/c2ccccc2OC)SC1=S	0	3	0	18	.	.
CCc1ccccc1NC(=O)CSc1n[nH]c(N)n1	0	9	4	0	.	.
COc1cc(Nc2cc(-c3ccc(C(=O)NC4CC4)cc3)nc(N)n2)cc(OC)c1OC	0	-1	0	-10	.	.
CC(C)c1nc(CNc2nc3nonc3nc2N(C)C)cs1	0	3	6.8*	15	-1	-8
COc1ccc(NC(=O)CCCC(=O)OCC(F)(F)C(F)F)cc1	0	9	5.0*	13	0	6
Cc1ccc(N2CSC(=S)N(c3ccc(C)cc3C)C2)c(C)c1	0	10	-2	10	.	.
Cc1nc(SCC(=O)N2CCCCC2)[nH]c(=O)c1C	0	1	2	-5	.	.
Cc1cc(C)c2[nH]c(=O)c(CN(CCCO)Cc3nnnn3CCc3ccccc3)cc2c1	1	14	6.0*	10	1	9
Cn1c(SCc2ccccc2)nnc1C1CCCN1C(=O)c1ccc2c(c1)OCO2 (stereo not given)	0	-2	5.9*	-15	-1	-7
O=C(NCCO)c1ccn[nH]1	0	11	6.0*	0	0	-8
COc1ccc(O)c(C2=Nc3ccccc3N=C(c3cccc(Br)c3)C2)c1	0	-67	5.5*	7	0	6
O=C(COC(=O)c1ccc2c(c1)C(=O)N(Cc1cccnc1)C2=O)c1ccccc1	0	13	-1	0	.	.
COc1cc2nc(Nc3ccccc3)nc(Nc3ccc(N4CCOCC4)cc3)c2cc1OC	0	0	8.2*	21	0	4
Cn1c(Nc2nc(NCCO)c3ncn(-c4ccsc4)c3n2)nc2ccccc21	0	14	-3	4	.	.
CCOC(=O)c1ccc(Nc2ncnc3c2cnn3Cc2ccccc2)cc1	0	2	6.2*	25	-1	-14
O=C(NC1CCCC1)c1c(O)c2cccc3c2n(c1=O)CCC3	0	12	1	-2	.	.
COc1ccccc1NC(=O)N1CCC(c2nc(-c3cccc(C(F)(F)F)c3)no2)CC1	0	-4	11*	5	0	-10
Cn1c2c(c(=O)n(C)c1=O)C(c1cccc(Br)c1)C1=C(COC1=O)N2 (stereo not given)	0	-3	-2	-6	.	.
Cc1ccc(NC(=O)CSc2ncnc3nc(N(C)Cc4ccccc4)sc23)c(F)c1	0	1	-1	6	.	.
SMILES	FBW7 activator	TEAD-YAP inh	GPR151 ag	MITF primary	GPR151 confirm	GPR119 ag
CCC1=Nc2cc(C(=O)NCCCN3CCOCC3)ccc2Sc2ccccc21	0	2	0	3	.	.
COc1ccc(C(=O)N2CCNC(=O)C2CC(=O)Nc2cccc(Cl)c2Cl)cc1 (stereo not given)	0	-3	0	11	.	.
COc1ccc(CCNc2ncnc3nc(NCCN4CCOCC4)[nH]c23)cc1	0	11	5.6*	7	1	-1
COC(=O)C1CC(=O)N(Cc2ccc3ccccc3c2)C12CCN(CC(C)C)CC2 (stereo not given)	1	9	-1	-3	.	.
Nc1nc(NCCN2CCOCC2)cc(NCc2cccnc2)n1	0	-5	1	11	.	.
COc1ccc(CN[C@H]2C[C@H]3C(=O)N[C@H](CC(C)C)C(=O)N3C2)cc1	0	-5	5.1*	6	0	10
Cc1ccc(C2C3=C(Nc4c2c(=O)[nH]c(=O)n4C)c2ccccc2C3=O)cc1 (stereo not given)	0	1	-1	-2	.	.
O=C(Nc1cccc(-c2cn3c(n2)SCC3)c1)c1cccc2ccccc12	0	-11	-1	-1	.	.
CN(CC(=O)Nc1ccccc1F)S(=O)(=O)c1cccc2cnccc12	0	37*	5.4*	6	0	-6
COCCCNc1nc2c(S(=O)(=O)c3ccccc3)nnn2c2ccccc12	0	-1	-1	6	.	.
O=c1c2cccnc2n(Cc2cccc(F)c2)c(=O)n1Cc1ccc(F)cc1	0	-6	-1	-5	.	.
CC(=O)N(C1=C(N2CCCC2)C(=O)c2ccccc2C1=O)C1CCCCC1	0	-8	-1	-1	.	.
Cc1cc(C)n(-c2ccc(NC(=O)C3CCN(Cc4cnc(C)s4)CC3)cc2)n1	0	3	5.8*!	-7	0	-14
CCOc1ccc(/C=C(/C#N)C(=O)Nc2ccc(O)cc2)cc1OCC	0	15	0	-2	.	.
CCC(C)N(C)C(=O)c1cc2ccccc2c(-c2ccccc2Cl)n1 (stereo not given)	0	-2	5.4*!	1	0	2
O=c1c(-c2ccccc2)c(N2CCN(c3cccc(Cl)c3)CC2)c1=O	0	1	0	-10	.	.
CC(=O)c1ccc(NC(=O)/C(Cl)=C/c2ccccc2)cc1	0	-1	-1	12	.	.
COCCOC(=O)C1=C(N)Oc2c(oc(CO)cc2=O)C1c1c(F)cccc1Cl (stereo not given)	0	13	5.7*	-15	0	9
CCN(CC)c1ccc(/C=N/NC(=O)c2ccc(O)cc2O)cc1	0	74*	6.0*	5	-1	-2
COc1ccc(NC(=O)Cn2c(=O)oc3cc(S(=O)(=O)N4CCCC4)ccc32)cc1	0	14	5.0*	5	0	-2
O=C1C(=O)N(CCc2ccccc2)c2ccc(Br)cc21	0	27	1	17	.	.
CC(=O)Nc1ccc(S(=O)(=O)Nc2ccccc2C(C)C)cc1	0	4	5.9*	5	0	-14
O=[N+]([O-])c1c(Oc2ccc(Cl)cc2)ccc2nsnc12	0	-5	5.3*	12	0	-7
COC(=O)c1cnn(C(=O)c2ccc(OC)cc2)c1N	0	-4	6.2*	6	0	0
